{"source": "PubChem BioAssay AID651871", "about": "(Sanford-Burnham Center for Chemical Genomics, 2012)", "system": "HL-1", "test": "protection of cardiomyocytes from stress damage, SAR follow-up, cell-based, panel, H9c2 and HL-1, ATP luminescence, set 2 (AID 651871);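 note: cells exposed to stressor for 2 h before ATP readout; reference of the scale not given here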", "details": "H9c2/HL-1 cardiomyocytes, 2-deoxyglucose stress, with 2-deoxyglucose, run 2, at 19.8 µM (top of the series)"}
{"smiles": "COc1ccc2c(c1OC)C(=O)N1c3ccccc3C(=O)N(Cc3cccc(Cl)c3Cl)C21", "note": "(stereo unspecified)", "values": [{"measurement": "activity (protection/inhibition)", "result": 23.7, "unit": "%"}]}
